Assay outcomes from PubChem BioAssay.
A selection: hits, their analogues and other compounds. The true share with any hit is near 12%.
TDP1 block – inhibitors of human tyrosyl-DNA phosphodiesterase TDP1; AID 485290; hit rate 0.28% among 350,000; Q9NUW8; Potency, µM (highest dose often 130 µM), most hits filed as inhibitors; recombinant TDP1, AlphaScreen DNA substrate cleavage; also: nearly all actives have a fitted effect of over 40% in size
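Recombinant human Tdp1 (E. coli-expressed, 1 nM final) preincubated with compounds 15 min at room temperature, then 5'-biotin/3'-phosphotyrosine-FITC DNA substrate (15 nM final) added for 5 min. AlphaScreen beads (10 ug/ml final) added 10 min; cleavage lowers signal.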
Sfp PPTase inh – inhibitors of Bacillus subtilis Sfp phosphopantetheinyl transferase | Potency, µM, most hits filed as inhibitors | AID 1490 | Biochemical Sfp PPTase activity, qHTS | hit rate 3.5% among 310,000 | Q9F4F7;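 also: the enzyme is Sfp with the accession as filed and its product quenches rhodamine fluorescence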
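Fluorescence-quenching assay with 15 nM Sfp, 5 uM rhodamine-CoA and 12.5 uM BHQ-2-labelled ybbR peptide in pH 7.6 Hepes/MgCl2 buffer. Enzyme was pre-incubated with compound for 15 min at room temperature. Rate was taken from the 30-min fluorescence change (525/598 nm).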
HP1b binding inh – blocks HP1-beta chromodomain binding to methylated histone tails; P83916; AlphaScreen HP1-beta / biotin-H3K9me3 peptide binding; Potency, µM (highest dose often 114 µM), actives largely listed as inhibitors; hit rate 0.56% among 390,000; also: nearly all actives have a fitted effect of over 70% in size
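HP1-beta protein (50 nM final) preincubated 30 min at room temperature with biotinylated H3(1-18)K9me3 peptide (50 nM) in PBS pH 7.4, 0.01% Tween-20, then compound added for 30 min. AlphaScreen streptavidin donor/nickel chelate acceptor beads (10 ug/mL final), 30 min dark, luminescence read.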
BAZ2B block – blocks human BAZ2B. AlphaScreen BAZ2B-H3K14Ac peptide displacement. Potency, µM (top dose mostly 114 µM), most hits filed as inhibitors. hit rate 4.4% among 360,000; also: nearly all actives have a fitted effect of over 60% in size
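Protein-peptide AlphaScreen: BAZ2B 50 nM, b-H3K14Ac 50 nM, 1x PBS pH 7.4 + 0.01% Tween-20. Preincubation 30 min RT; cpd 30 min RT (top 110 uM); beads 20 min RT, light-protected.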
JMJD2A Tudor – blocks the human JMJD2A Tudor domain; AID 504339; O75164; hit rate 4.4% among 390,000; AlphaScreen JMJD2A-Tudor / H3K4me3 peptide binding; Potency, µM (doses to about 114 µM), most hits filed as inhibitors; also: nearly all actives have a fitted effect of over 50% in size
Target sequence (O75164 whole entry, looked up, the tested form may be a part): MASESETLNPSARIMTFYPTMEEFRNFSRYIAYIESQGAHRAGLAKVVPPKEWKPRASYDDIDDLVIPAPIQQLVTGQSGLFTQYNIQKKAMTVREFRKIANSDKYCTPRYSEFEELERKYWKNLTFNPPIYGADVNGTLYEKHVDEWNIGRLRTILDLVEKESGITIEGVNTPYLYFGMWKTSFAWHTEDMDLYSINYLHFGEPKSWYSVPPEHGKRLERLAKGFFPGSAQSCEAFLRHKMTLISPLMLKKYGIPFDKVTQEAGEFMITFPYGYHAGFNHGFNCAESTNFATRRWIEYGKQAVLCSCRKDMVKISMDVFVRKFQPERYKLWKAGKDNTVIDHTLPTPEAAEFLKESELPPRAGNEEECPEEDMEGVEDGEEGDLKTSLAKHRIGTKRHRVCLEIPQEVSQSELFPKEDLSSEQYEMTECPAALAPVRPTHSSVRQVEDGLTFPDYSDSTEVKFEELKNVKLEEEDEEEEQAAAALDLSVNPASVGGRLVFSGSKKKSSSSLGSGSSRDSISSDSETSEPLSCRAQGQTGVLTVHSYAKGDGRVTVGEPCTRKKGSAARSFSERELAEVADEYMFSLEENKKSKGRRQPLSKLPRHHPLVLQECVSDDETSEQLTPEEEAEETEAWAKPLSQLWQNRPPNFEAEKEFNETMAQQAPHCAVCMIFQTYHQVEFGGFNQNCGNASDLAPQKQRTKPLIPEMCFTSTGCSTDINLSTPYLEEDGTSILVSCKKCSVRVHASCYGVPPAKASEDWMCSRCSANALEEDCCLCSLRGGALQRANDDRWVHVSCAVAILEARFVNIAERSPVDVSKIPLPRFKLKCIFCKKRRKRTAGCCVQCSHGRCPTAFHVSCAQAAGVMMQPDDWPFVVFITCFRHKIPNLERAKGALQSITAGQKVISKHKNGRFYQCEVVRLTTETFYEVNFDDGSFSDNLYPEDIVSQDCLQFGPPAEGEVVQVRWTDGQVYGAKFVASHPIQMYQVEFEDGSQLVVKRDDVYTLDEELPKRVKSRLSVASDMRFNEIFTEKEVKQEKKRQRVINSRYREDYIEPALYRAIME
G9a block – G9a (human) methyltransferase inhibition. Q96KQ7. G9a H3K9 monomethylation, AlphaScreen, 2 h. Potency, µM (doses to about 102 µM), hits mostly inhibitors. hit rate 8.8% among 350,000; also: nearly all actives have a fitted effect of over 75% in size
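Quantitative HTS format: methyltransferase activity on a biotin-tagged H3K9 peptide is measured by AlphaScreen, using a rabbit anti-monomethyl-H3K9 antibody with streptavidin donor and anti-IgG acceptor beads. Final levels are 20 nM enzyme, 500 nM peptide, 20 uM SAM; 2 h RT.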
Large screens that a line does not name were inactive. Calls follow the shape of the dose curve; as a rule, active = well fitted curve in the direction sought with a large enough effect; inconclusive = small, poorly fitted or top-dose-only effect, or another doubt; inactive = no such curve, though single readings can be large; an effect the other way counts as inactive or inconclusive.

CCC(=O)NNc1ncnc2ccccc12	none
O=[N+]([O-])c1ccc(-c2csc(NN=C3CCCC3)n2)cc1	G9a block 50.1µM
COc1cc(/C=C(\C(=O)O)c2ccc(S(=O)(=O)N3CCCC3)s2)cc(OC)c1	TDP1 block inconclusive, G9a block 50.1µM (no result: Sfp PPTase inh)
CCOc1ccc(-n2c(=S)sc3c(=O)[nH]c(SCC(=O)NCc4ccco4)nc32)cc1	Sfp PPTase inh 56µM, BAZ2B block inconclusive, JMJD2A Tudor inconclusive, G9a block 40µM
O=c1c(=O)n(O)c2ccccc2n1O	Sfp PPTase inh 79.4µM, BAZ2B block 39.8µM, JMJD2A Tudor 50.1µM, G9a block 10µM
COCCNC(=O)C(c1ccncc1)N(C(=O)c1sc(C)nc1C)c1cccc(C)c1 (stereo not given)	none
COc1cc([N+](=O)[O-])cc2sc(NC(C)=O)nc12	Sfp PPTase inh 39.8µM (no result: TDP1 block)
CCOC(=O)c1ccc(NS(=O)(=O)c2ccc3c(c2)OCCO3)cc1	none (no result: Sfp PPTase inh)
CCN1CCC[C@H]1CNC(=O)c1cc(S(N)(=O)=O)ccc1OC	none (no result: HP1b binding inh, JMJD2A Tudor)
COC(=O)c1cccc(N2C(=O)c3ccccc3S2(=O)=O)c1	G9a block 56.2µM
CC(CNC(=O)Cn1c(-c2cccs2)cc2cc(Cl)ccc21)c1ccccc1 (stereo not given)	none (no result: Sfp PPTase inh)
COc1ccc(-c2csc(NC(=O)CCCc3nc4ccccc4c(=O)[nH]3)n2)cc1OC	G9a block 39.8µM (no result: Sfp PPTase inh)
O=C(Nc1ccc(O)c(C(=O)O)c1)Oc1ccccc1	Sfp PPTase inh inconclusive, G9a block 50µM
COc1ccc(NC(=O)/C(C#N)=C\C=C\c2ccco2)cc1	HP1b binding inh inconclusive, BAZ2B block inconclusive, JMJD2A Tudor inconclusive, G9a block inconclusive
COc1ccccc1C1NC(=O)c2ccccc2O1 (stereo not given)	none (no result: TDP1 block, G9a block)
CCN(c1ccccc1)S(=O)(=O)c1nnc(NC(=O)C2CCCCC2)s1	BAZ2B block inconclusive, JMJD2A Tudor inconclusive, G9a block inconclusive (no result: Sfp PPTase inh)
CCOC(=O)c1[nH]cnc1C(=O)Nc1ccccn1	BAZ2B block 79.4µM, G9a block inconclusive
O=S(=O)(NCCN1CCCC1)c1ccc(C(F)(F)F)cc1	G9a block inconclusive (no result: TDP1 block)
CCN(CC)CCN(C(=O)c1ccc(Br)s1)c1nc2cc3c(cc2s1)OCO3	G9a block 50µM (no result: BAZ2B block)
CCN1CCCC1CNC(=O)c1ccc2c(c1)NC(=O)/C(=C\c1ccc(OC)c(OC)c1)S2 (stereo not given)	BAZ2B block 25.1µM, JMJD2A Tudor 28.2µM
Cc1ccc(OCCCCNC2CCCCC2)c(C)c1	BAZ2B block 79µM, JMJD2A Tudor 28µM, G9a block 14µM
CCOc1ccccc1CNC(=O)CCCc1cn(C)c2ccccc12	BAZ2B block inconclusive, JMJD2A Tudor inconclusive, G9a block 50µM
COc1ccccc1NC(=O)Nc1nc(CC(=O)Nc2ccc(F)cc2)cs1	none (no result: Sfp PPTase inh)
NS(=O)(=O)c1cccc(NC(=O)COC(=O)c2cc(-c3ccc(Cl)cc3)nc3ccccc23)c1	G9a block 35.5µM
CCCc1cc(C(=O)Cc2ccc(F)cc2)c(O)cc1O	none
CN(C)c1oc(-c2ccc(Cl)cc2)nc1S(=O)(=O)c1ccccc1	HP1b binding inh inconclusive, BAZ2B block inconclusive, JMJD2A Tudor 79.4µM
O=[N+]([O-])c1ccc(Cl)c(/C=N/n2c(-c3ccncc3)n[nH]c2=S)c1	Sfp PPTase inh 56µM, JMJD2A Tudor 3.2µM, G9a block 4µM
O=C(Nc1ccccc1N1CCCCC1)c1ccc(-c2ccc(Cl)cc2)o1	JMJD2A Tudor inconclusive
Cc1ccc(CSC2=Nc3ccccc3C3=NC(CC(=O)NCc4ccco4)C(=O)N23)cc1 (stereo not given)	Sfp PPTase inh 35µM, BAZ2B block 50µM, JMJD2A Tudor inconclusive, G9a block inconclusive
O=[N+]([O-])c1ccc(CN2CCN(Cc3c[nH]c4ccccc34)CC2)cc1	Sfp PPTase inh inconclusive, HP1b binding inh inconclusive, BAZ2B block 22µM, JMJD2A Tudor 7.9µM, G9a block 8.9µM
CCOC(=O)c1ccc(-c2ccc3ncnc(NCc4cccs4)c3c2)o1	none (no result: TDP1 block, Sfp PPTase inh, HP1b binding inh, BAZ2B block, G9a block)
Cc1cc2nnc(SC(C)C#N)n2c2ccccc12 (stereo not given)	JMJD2A Tudor 10µM, G9a block 3.16µM
CC(NC(=O)CCC(=O)N1CCCCCC1)c1ccccc1 (stereo not given)	none
Cc1cccc(CN2CCN(c3ncccn3)CC2)c1	Sfp PPTase inh inconclusive, HP1b binding inh inconclusive, BAZ2B block inconclusive, JMJD2A Tudor 2.8µM (no result: TDP1 block, G9a block)
CN(CC(=O)Nc1ccc(N2CCOCC2)cc1)C(=O)CSc1ccccc1F	G9a block inconclusive (no result: Sfp PPTase inh)
O=C(Nc1ccccc1Cl)C1CCCN(c2ncnc3c2nc2n3CCCCC2)C1 (stereo not given)	none
Cc1ccc(CS(=O)(=O)c2ncc(Cl)c(C(=O)Nc3nnc(C(C)C)s3)n2)cc1	Sfp PPTase inh inconclusive, JMJD2A Tudor inconclusive, G9a block 44.7µM
Oc1c(N=NC(=S)Nc2ccccc2F)c2ccccc2n1Cc1ccc(Cl)cc1	BAZ2B block inconclusive, JMJD2A Tudor inconclusive, G9a block 10µM
Cc1cc(C)n(CCNC(=O)c2cc(COc3ccc(F)cc3Cl)on2)n1	none (no result: TDP1 block)
NC(=O)c1ccccc1NC(=O)C1CCCN(c2ncnc3onc(-c4ccc(F)cc4)c23)C1 (stereo not given)	none (no result: Sfp PPTase inh)
O=C(Nc1cccc(F)c1)N1CCCC2(CCN(C(=O)c3csnn3)CC2)C1	none (no result: TDP1 block, HP1b binding inh, BAZ2B block, JMJD2A Tudor)
Cc1c(Cl)cccc1NC(=S)NC1CCCC1	none (no result: TDP1 block, G9a block)
Cc1ccc(C)o1	none (no result: Sfp PPTase inh, HP1b binding inh, BAZ2B block, JMJD2A Tudor, G9a block)
O=C(CSc1nc2ccccc2[nH]1)NC1CCCC1	TDP1 block 44.7µM, BAZ2B block 79.4µM, G9a block 50.1µM
C/C(=N\Nc1ccc([N+](=O)[O-])cc1[N+](=O)[O-])C(C)(C)C(C(=O)O)C(=O)O	BAZ2B block inconclusive, JMJD2A Tudor 22µM, G9a block inconclusive
O=C(c1ccc(CS(=O)c2ccccc2Cl)o1)N1CCN(c2ccccc2F)CC1 (stereo not given)	none (no result: Sfp PPTase inh)
O=C(c1cc(Br)ccc1Cl)N1CCN(c2ncccn2)CC1	JMJD2A Tudor inconclusive (no result: TDP1 block)
Cn1c(Cc2ccccc2)nnc1SCC(=O)NC1CC1	none
C=CCN1C(=S)CC(c2ccccc2)=Nc2ccccc21	none (no result: TDP1 block, G9a block)
CNC(=O)/C(C#N)=C/c1c(N(Cc2ccccc2)Cc2ccccc2)nc2c(C)cccn2c1=O	Sfp PPTase inh inconclusive, BAZ2B block inconclusive, JMJD2A Tudor inconclusive, G9a block 79.4µM
COc1ccc(OC(=O)COc2ccc(C)cc2)cc1	none
O=C(CN1C(=O)COc2ccc(S(=O)(=O)N3CCOCC3)cc21)N1CCN(c2cccc(C(F)(F)F)c2)CC1	none (no result: Sfp PPTase inh)
O=C(COC(=O)c1ccccc1Br)NC1CCCCCCC1	none (no result: Sfp PPTase inh, BAZ2B block, G9a block)
